Data taken from PubChem BioAssay (NCATS).
Inconclusive results are not listed. Activity calls are given as the source filed them. Calls follow the shape of the full dose curve.

Assay: VSVG counterscreen qHTS to identify inhibitors of SARS-CoV-2 cell entry (AID 1645847); also: nearly all actives have a fitted effect of over 65% in size
Details: VSV-G pseudotyped particle entry, luciferase; series mostly up to 57.2 µM; activity change, negative = inhibition: at the top concentration
Description: Assay Provider: Wei Zheng, Ph.D.
National Center for Advancing Translational Sciences, National Institute of Health, Rockville, MD.
SARS-CoV-2 spike protein, within the viral envelope, mediates viral attachment and infection of host cells. The SARS-CoV-2 spike protein specifically binds to the host receptor ACE2 (Angiotensin-converting enzyme 2). This interaction promotes endocytosis of the viral particle, additional events lead to viral-host cell membrane fusion and release of the viral contents, allowing viral replication.
While SARS-CoV-2 requires BSL-3 facilities for live virus work, pseudotyped partices (PP) that incorporate SARS-CoV-2 spike proteins without replication elements could facilitate studies on viral entry mechanisms in a BSL-2 setting. This PP cell entry assay could also enable screening of small molecule compound libraries in BSL-2 setting to identify inhibitors of SARS-CoV-2 cell entry.
SEQUENCE No. (e.g., 1, 2, 3, etc.); […] (e.g., Cells, Incubation, Reagent, etc.); VALUE and DESCRIPTION.
1. Cells. Seed 1500 HEK293-ACE2 cells (Expi293F with stable expression of human ACE2) in 2 microL/well media (DMEM, 10% FBS, 1x L-glutamine, 1x Pen/Strep, 1 ug/ml puromycin) in white 1536-well assay plates (Greiner #782073).
2. Incubation. Incubate at 37 degrees C with 5% CO2 overnight (~16 h).
3. Compound. Dispense 23 nL/well compounds in DMSO via pin transfer.
4. Incubation. Incubate for 1 h at 37C 5% CO2.
5. Reagent. Dispense 2 microL/well of vesicular stomatitis virus G glycoprotein (VSV-G) pseudotyped particles (PP). [a] PPs are produced with murine leukemia virus pseudo-typing.
6. Centrifugation. […]
7. Incubation. Incubate at for 48 h at 37C 5% CO2
8. Centrifugation. Remove supernatant with gentle centrifugation using a Blue Washer (BlueCat Bio).
9. Reagent. Dispense 4 microL/well of Bright-Glo Luciferase detection reagent (Promega #E2620).
10. Incubation. Incubate for 5 min at room temperature.
11. Detection. Read luminescence signal (ViewLux plate reader, PerkinElmer). Data was normalized with wells containing VSV-G PP as 100%, and wells containing bald PP (no fusion protein) as 0%.
% is scaled to controls: 0 for no effect and ±100 for the full control effect; potency is read from the fitted curve at half-maximal effect.

| SMILES | Potency | activity change, negative = inhibition |
| --- | --- | --- |
| Cc1c(C)c2c(c(C)c1O)CCC(C)(COc1ccc(CC3SC(=O)NC3=O)cc1)O2 (stereo unspecified) | 24.1 µM (active) | – |
| Oc1ccc(Cl)c2cccnc12 | 3.04 µM (active) | – |
| Cc1cc(NS(=O)(=O)c2ccc(N)cc2)nc(C)n1 | – | -31.7% (inactive) |
| CC(C)c1cccc(C(C)C)c1O | – | -15.1% (inactive) |
| C[n+]1c2cc(N)ccc2cc2ccc(N)cc21 (tested in a mixture with another compound) | 4.29 µM (active) | – |
| Nc1ccn([C@@H]2O[C@H](CO)[C@@H](O)C2O)c(=O)n1 (stereo partly specified) | 4.82 µM (active) | – |
| COc1cccc2c1C(=O)c1c(O)c3c(c(O)c1C2=O)C[C@@](O)(C(=O)CO)CC3OC1CC(N2CCOC(OC)C2)C(O)C(C)O1 (stereo partly specified) | 0.0482 µM (active) | – |
| C[C@]12C=CC(=O)C=C1CC[C@@H]1[C@@H]2[C@@H](O)C[C@@]2(C)[C@H]1CC[C@]2(O)C(=O)CO | 13.6 µM (active) | – |
| CN1C(C(=O)Nc2ccccn2)=C(O)c2ccccc2S1(=O)=O | 21.5 µM (active) | – |
| CC(C)OC(=O)OCOP(=O)(CO[C@H](C)Cn1cnc2c(N)ncnc21)OCOC(=O)OC(C)C | 0.0192 µM (active) | – |
| Cc1ccc(Nc2nccc(N(C)c3ccc4c(C)n(C)nc4c3)n2)cc1S(N)(=O)=O | 12.1 µM (active) | – |
| COC(=O)C1=C(C)NC(C)=C(C(=O)OCC(C)=O)C1c1ccccc1[N+](=O)[O-] (stereo unspecified) | 8.57 µM (active) | – |
| Nc1nc2[nH]cc(CCc3ccc(C(=O)N[C@@H](CCC(=O)O)C(=O)O)cc3)c2c(=O)[nH]1 | 1.71 µM (active) | – |
| O=C1CN(/N=C/c2ccc([N+](=O)[O-])o2)C(=O)N1 | 1.92 µM (active) | – |
| CCOc1ccc2nc3cc(N)ccc3c(N)c2c1 | 21.5 µM (active) | – |
| CCCCCCNC(=O)n1cc(F)c(=O)[nH]c1=O | 5.41 µM (active) | – |
| CC(C)=CCC/C(C)=C/CC/C(C)=C/CCC(=O)OC/C=C(\C)CCC=C(C)C | 1.08 µM (active) | – |
| COc1cccc2c1C(=O)c1c(O)c3c(c(O)c1C2=O)C[C@@](O)(C(=O)CO)C[C@@H]3O[C@H]1C[C@H](N)[C@@H](O)[C@H](C)O1 | 0.0961 µM (active) | – |
| Cc1nc2ccc(CN(C)c3ccc(C(=O)N[C@@H](CCC(=O)O)C(=O)O)s3)cc2c(=O)[nH]1 | 0.304 µM (active) | – |
| CCN(CC)C(C)CN1c2ccccc2Sc2ccccc21 (stereo unspecified) | 0.341 µM (active) | – |
| Cc1cc2c(cc1CC(=O)c1sccc1S(=O)(=O)Nc1onc(C)c1Cl)OCO2 | – | 0.877% (inactive) |
